In PubChem BioAssay (NCATS):
Results filed as inconclusive are left out. Activity calls are given as the source filed them. Calls follow the shape of the dose curve; as a rule, active = well fitted curve in the direction sought with a large enough effect; inconclusive = small, poorly fitted or top-dose-only effect, or another doubt; inactive = no such curve, though single readings can be large; an effect the other way counts as inactive or inconclusive.

Legend:
[1] = test system: Zika virus NS2B-NS3 protease; assay: Primary screen GU AMC qHTS for Zika virus inhibitors (AID 1347154); also: nearly all actives have a fitted effect of over 70% in size; also: potency is read from the fitted curve at half-maximal effect
In short: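 Unlinked Zika NS2B hydrophilic domain/NS3 protease domain noncovalent complex (25 nM final) in 10 mM Tris-HCl pH 8.0, 0.01% Tween 20, with AMC peptide substrate. Fluorescence (ex 340, em 450 nm) change over 15 min, room temperature; percent inhibition fitted to 4-parameter Hill equation.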

[2] = target: Lysine-specific demethylase 5B (Homo sapiens) (UniProt Q9UGL1); assay: Optimization screen for KDM5B Histone Demethylases FDH coupled qHTS against the LOPAC library (AID 1347166)
In short: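 KDM5BDeltaAP (200nM final) in 50mM HEPES pH 7.5, 0.01% Tween-20 was preincubated with compound for 10 min at room temperature. A substrate mix of 12.5uM H3K4Me3, 25uM a-ketoglutarate, ascorbate, Fe2+, NAD+ and formaldehyde dehydrogenase was then added. NADH fluorescence (340/450 nm) was read initially and after 30 min.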

[3] = qHTS to identify inhibitors of the type 1 interferon - major histocompatibility complex class I in skeletal muscle: primary screen against the NCATS LOPAC collection (AID 1347405);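 also: human myoblasts with HiBiT tag on endogenous HLA-B stimulated by IFN-beta; lytic HiBiT luminescence reporting HLA-B protein level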
In short: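 IFN-beta-stimulated (4 ng/ml) HLA-B HiBiT knock-in myoblasts, compound-treated 24 hrs up to 46 uM final; signal via LgBiT complementation and furimazine luminescence.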

[4] = qHTS to identify inhibitors of the type 1 interferon - major histocompatibility complex class I in skeletal muscle: primary screen against the NCATS Pharmaceutical Collection (AID 1347407);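 also: luminescence of HiBiT knocked into endogenous HLA-B as interferon-induced MHC class I level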
In short: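 HLA-B HiBiT myoblasts, dexamethasone-free growth medium + 4 ng/ml IFN-b; compounds pinned 1 h after seeding, […] from 46 uM; 24 h, 37 C, 5% CO2; lytic HiBiT detection, 10 min RT, luminescence.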

[5] = qHTS for inhibitors of adenylyl cyclases using a fission yeast platform: a pilot screen against the NCATS LOPAC library (AID 1347410)
In short: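 Read-out: fbp1-GFP fluorescence by laser scanning cytometry (488 nm laser), a gain of signal when AC/cAMP-PKA signalling is inhibited. Strain CHP2027 expressing AC9, GNAS and PDE4D2; compounds at up to 57 µM; 18 h, 30C.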

[6] = target: Protein phosphatase 1D (Homo sapiens) (UniProt O15297); assay: RapidFire Mass Spectrometry qHTS Assay for Modulators of WT P53-Induced Phosphatase 1 (WIP1) (AID 1347424);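 also: amount of dephosphorylated VEPPL-S-QETFS peptide product formed by WIP1; series mostly up to about 63 µM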
In short: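 Mass-spectrometric measurement of dephosphorylated peptide after a 5 min room-temperature reaction of 10 nM WIP1 with 2 uM phosphopeptide, following 1 h compound preincubation in 30 mM MgCl2 buffer.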

[7] = target: Protein phosphatase 1D (Homo sapiens) (UniProt O15297); assay: Rhodamine-PBP qHTS Assay for Modulators of WT P53-Induced Phosphatase 1 (WIP1) (AID 1347425)
In short: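 Steps: enzyme with Rh-PBP sensor and compounds, room-temperature incubation of 1 hr, baseline read, addition of VEPPL-pS-QETFS (10 uM final), kinetic fluorescence reads at 525/598 nm. Activity equals final minus baseline signal.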

[8] = Validation qHTS assay for inhibitors of Activation Induced Cytidine Deaminase (AID): UDG Counterscreen signal (AID 1347427)
In short: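 Fluorescence at 560 nm excitation, 665 nm emission reports UDG signal after 250 mM NaOH (2x) addition and 30 min. Enzymes (AID 1 uM, UDG 2 U/mL, at 4/3x) preincubated 10 min with compound, then 4 h with 4x 250 nM DJC20/DJC23 substrate at room temperature.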

[9] = target: Single-stranded DNA cytosine deaminase (Homo sapiens) (UniProt Q9GZX7); assay: Validation qHTS assay for inhibitors of Activation Induced Cytidine Deaminase (AID): AID signal (AID 1347429)
In short: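 Compounds (up to 114 uM final) are tested against AID plus UDG using DJC20/DJC23 FRET substrate. Reactions incubate 4 hr at room temperature, receive NaOH for 30 min, and are read at Ex 540/Em 590 nm.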

[10] = qHTS to identify inhibitors of the type 1 interferon - major histocompatibility complex class I in skeletal muscle: primary screen against the NCATS Mechanism Interrogation Plate v5.0 (MIPE) Libary (AID 1347411); also: nearly all actives have a fitted effect of over 65% in size
In short: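 IFN-beta-driven (4 ng/ml) HLA-B-HiBit expression in CRISPR-tagged C25cl48 myoblasts; compounds 11-pt, 1:3, max 46 uM, 24 hr exposure; lytic NanoLuc complementation luminescence.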

[11] = Confirmatory screen NINDS Rhodamine qHTS for Zika virus inhibitors (AID 1347161); also: nearly all actives have a fitted effect of over 60% in size; also: potency is read from the fitted curve at half-maximal effect
In short: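 Aprotinin served as in-plate control. Conditions: 25 nM linked NS2B-NS3, pH 8.0 Tris buffer, titrated compounds, 15 min preincubation and 15 min reaction with 1.5 microM Rhod110 substrate at room temperature.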

[12] = Vero cells viability qHTS for Zika virus inhibitors (AID 1347167)
In short: (§1)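 To flag cytotoxic protease inhibitors, viability is measured by ATP-dependent luminescence (CellTiter Glo) after cells attached overnight receive compound for 24 to 48 hours in DMEM with 4% FBS.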

[13] = HepG2 cells viability qHTS for Zika virus inhibitors (AID 1347168)
In short: as §1

[14] = Tertiary RLuc qRT-PCR qHTS assay for Zika virus inhibitors (AID 1347169); also: top concentration of the series differs between compounds; nearly all actives have a fitted effect of over 55% in size
In short: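 Luminescence read-out: live-cell Renilla luciferase substrate applied to infected Vero cells, signal measured after 1-1.5 hrs. Cells had received compound before ZIKV-RLuc (Cambodian strain, MOI 1-2) infection and were incubated 48-72 hrs at 37 degrees C.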

[15] = test system: Zika virus NS2B-NS3 protease (linked); assay: 384 well plate NINDS AMC confirmatory qHTS for Zika virus inhibitors (AID 1347163);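 also: linked protease at 5 30 or 60 nM final depending on run; fluorescence of AMC released from Ac-VKTGKR-AMC peptide cleaved by the protease; top concentration of the series differs between compounds; nearly all actives have a fitted effect of over 50% in size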
In short: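 Enzyme (5, 30 or 60 nM final) first met test compounds for ~15 min. The AMC-tagged peptide Ac-VKTGKR-AMC followed at 30 microM. Fluorescence was then recorded at 25 min and scaled against no-enzyme and no-inhibitor wells.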

[16] = test system: Zika virus NS2B-NS3 protease (linked construct); assay: 384 well plate NINDS Rhodamine confirmatory qHTS for Zika virus inhibitors (AID 1347164);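 also: fluorescence from protease cleavage of Ac-LKRR-rhodamine 110 substrate; top concentration of the series differs between compounds; nearly all actives have a fitted effect of over 65% in size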
In short: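 Fluorescence read at ex 485 nm/em 538 nm, 25 min after adding 10 microM Ac-LKRR-Rd substrate at room temperature in the dark; signal normalized to no-enzyme and no-inhibitor controls. Enzyme final 5, 30 or 60 nM; compounds, ~15 min preincubation.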

Measured: Potency

Chain of Lysine-specific demethylase 5B (Homo sapiens) (Q9UGL1 whole entry, looked up): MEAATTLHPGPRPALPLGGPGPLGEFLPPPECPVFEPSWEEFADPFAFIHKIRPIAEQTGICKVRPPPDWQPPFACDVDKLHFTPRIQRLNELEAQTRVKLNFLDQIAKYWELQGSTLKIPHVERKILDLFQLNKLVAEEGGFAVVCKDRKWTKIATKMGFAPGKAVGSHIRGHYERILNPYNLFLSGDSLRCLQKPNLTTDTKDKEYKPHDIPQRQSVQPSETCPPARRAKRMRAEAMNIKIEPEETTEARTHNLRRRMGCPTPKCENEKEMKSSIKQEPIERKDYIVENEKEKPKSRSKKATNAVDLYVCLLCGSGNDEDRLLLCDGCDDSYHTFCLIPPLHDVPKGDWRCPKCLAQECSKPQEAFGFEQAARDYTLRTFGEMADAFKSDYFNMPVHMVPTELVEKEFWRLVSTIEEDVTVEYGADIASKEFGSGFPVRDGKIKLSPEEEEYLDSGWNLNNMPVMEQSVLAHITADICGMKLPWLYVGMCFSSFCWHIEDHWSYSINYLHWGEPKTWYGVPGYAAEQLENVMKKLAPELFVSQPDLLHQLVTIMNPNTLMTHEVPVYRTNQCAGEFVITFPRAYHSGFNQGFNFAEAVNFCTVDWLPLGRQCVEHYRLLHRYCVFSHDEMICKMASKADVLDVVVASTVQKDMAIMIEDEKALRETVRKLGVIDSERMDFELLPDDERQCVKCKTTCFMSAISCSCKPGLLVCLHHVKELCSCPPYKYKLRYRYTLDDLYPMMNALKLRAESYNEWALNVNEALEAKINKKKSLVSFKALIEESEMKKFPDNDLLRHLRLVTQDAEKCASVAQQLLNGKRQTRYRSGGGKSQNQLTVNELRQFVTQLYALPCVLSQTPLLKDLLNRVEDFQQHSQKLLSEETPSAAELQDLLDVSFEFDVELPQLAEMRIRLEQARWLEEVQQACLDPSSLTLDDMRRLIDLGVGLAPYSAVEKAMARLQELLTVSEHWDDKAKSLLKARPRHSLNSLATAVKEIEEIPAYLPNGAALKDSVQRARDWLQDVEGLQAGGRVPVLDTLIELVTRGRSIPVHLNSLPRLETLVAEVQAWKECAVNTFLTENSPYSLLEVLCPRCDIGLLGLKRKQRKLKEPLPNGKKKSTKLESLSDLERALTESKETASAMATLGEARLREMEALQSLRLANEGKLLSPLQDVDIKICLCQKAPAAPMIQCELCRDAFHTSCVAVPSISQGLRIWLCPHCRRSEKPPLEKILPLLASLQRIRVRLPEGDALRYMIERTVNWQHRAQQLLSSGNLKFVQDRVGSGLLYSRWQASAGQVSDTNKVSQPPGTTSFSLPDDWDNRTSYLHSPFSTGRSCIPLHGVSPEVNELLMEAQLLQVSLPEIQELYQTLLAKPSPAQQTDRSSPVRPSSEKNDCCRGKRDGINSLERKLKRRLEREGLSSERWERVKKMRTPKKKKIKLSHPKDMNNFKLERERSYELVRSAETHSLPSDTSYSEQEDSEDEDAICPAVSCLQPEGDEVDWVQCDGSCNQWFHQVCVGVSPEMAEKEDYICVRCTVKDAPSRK
Chain of Single-stranded DNA cytosine deaminase (Homo sapiens) (Q9GZX7 whole entry, looked up): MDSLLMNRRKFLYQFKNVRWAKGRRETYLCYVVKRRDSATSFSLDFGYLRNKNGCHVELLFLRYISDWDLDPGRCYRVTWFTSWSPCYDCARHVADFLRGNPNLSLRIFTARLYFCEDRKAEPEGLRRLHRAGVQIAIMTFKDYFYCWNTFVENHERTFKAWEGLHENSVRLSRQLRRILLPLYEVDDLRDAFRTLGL
Chain of Protein phosphatase 1D (Homo sapiens) (O15297 whole entry, looked up): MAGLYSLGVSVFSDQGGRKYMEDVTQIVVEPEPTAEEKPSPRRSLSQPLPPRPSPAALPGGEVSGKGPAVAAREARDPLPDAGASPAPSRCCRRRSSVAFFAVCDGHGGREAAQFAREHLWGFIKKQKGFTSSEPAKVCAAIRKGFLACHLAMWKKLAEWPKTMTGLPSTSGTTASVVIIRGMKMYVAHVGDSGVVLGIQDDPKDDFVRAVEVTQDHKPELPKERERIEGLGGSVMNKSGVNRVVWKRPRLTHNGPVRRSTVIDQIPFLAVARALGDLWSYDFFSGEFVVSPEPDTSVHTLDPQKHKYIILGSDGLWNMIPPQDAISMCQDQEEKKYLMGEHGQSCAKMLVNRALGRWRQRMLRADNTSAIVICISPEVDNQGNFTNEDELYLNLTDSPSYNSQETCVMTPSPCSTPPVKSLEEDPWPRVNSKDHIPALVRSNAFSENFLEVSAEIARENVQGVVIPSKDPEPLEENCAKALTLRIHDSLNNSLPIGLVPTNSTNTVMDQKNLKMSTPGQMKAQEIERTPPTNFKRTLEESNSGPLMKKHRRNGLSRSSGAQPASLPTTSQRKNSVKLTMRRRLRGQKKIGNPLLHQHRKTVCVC

O=C(O)COCCN1CCN(C(c2ccccc2)c2ccc(Cl)cc2)CC1 (stereo not given)
inactive: [1] | [2] | [3] | [4] | [5] | [6] | [7] | [8] | [9]

c1ccc([C@H]2CN3CCSC3=N2)cc1
not listed: [11] | [12] | [13] | [14] | [15] | [16]
inactive: all other assays above

N[C@@H]1CONC1=O
not listed: [11] | [12] | [13] | [14] | [15] | [16]
inactive: all other assays above

CC(C[N+](C)(C)C)OC(N)=O (stereo not given)
not listed: [11] | [12] | [13] | [14] | [15] | [16]
inactive: all other assays above

O=NN(CCCl)C(=O)NCCCl
not listed: [11] | [12] | [13] | [14] | [15] | [16]
inactive: all other assays above

CC(C)NCC(O)COc1ccc(COCCOC(C)C)cc1 (stereo not given)
inactive: [1] | [2] | [3] | [4] | [5] | [6] | [7] | [8] | [9]

Cc1ccccc1C(OCCN(C)C)c1ccccc1 (stereo not given)
inactive: [1] | [2] | [3] | [4] | [5] | [6] | [7] | [8] | [9]

CCCc1nc2c(C)cc(-c3nc4ccccc4n3C)cc2n1Cc1ccc(-c2ccccc2C(=O)O)cc1
inactive: [1] | [12] | [13] | [4] | [10]
active: [11] 13.9 µM

CCn1cc(C(=O)O)c(=O)c2cc(F)c(N3CCNC(C)C3)c(F)c21 (stereo not given)
active: [1] 29.9 µM
not listed: [2] | [15] | [16]
inactive: all other assays above

OC(CCN1CCCCC1)(c1ccccc1)C1CC2C=CC1C2 (stereo not given)
not listed: [11] | [12] | [13] | [14] | [15] | [16]
inactive: all other assays above

NCCCC(N)(C(=O)O)C(F)F (stereo not given)
not listed: [11] | [12] | [13] | [14] | [15] | [16]
inactive: all other assays above

Nc1nc2ccc(OC(F)(F)F)cc2s1
not listed: [11] | [12] | [13] | [14] | [15] | [16]
inactive: all other assays above

C[C@]12CCC(=O)C=C1CC[C@@H]1[C@@H]2[C@@H](O)C[C@@]2(C)[C@H]1CC[C@]2(O)C(=O)CO
inactive: [1] | [2] | [3] | [4] | [5] | [10] | [6] | [7]

CC(C)(C)NCC(O)c1ccc(O)c(CO)c1 (stereo not given)
not listed: [11] | [12] | [13] | [14] | [15] | [16]
inactive: all other assays above

O=c1n(CCCN2CCN(c3cccc(Cl)c3)CC2)nc2ccccn12
active: [1] 26.7 µM
not listed: [2] | [10] | [14] | [15] | [16]
inactive: all other assays above

NC(=O)c1cnccn1
not listed: [11] | [12] | [13] | [14] | [15] | [16]
inactive: all other assays above

C1COC(NC(C2CC2)C2CC2)=N1
inactive: [1] | [2] | [3] | [5] | [10] | [6] | [8] | [9]

CC(C)c1onc(-c2c(Cl)cccc2Cl)c1COc1ccc(/C=C/c2cccc(C(=O)O)c2)c(Cl)c1
inactive: [15] | [16] | [13] | [10]
active: [1] 6.7 µM | [11] 2.47 µM

CCN(CC)CCCC(C)Nc1nc(C)cc(Nc2ccc3nc(C)cc(N)c3c2)n1 (stereo not given)
inactive: [1] | [10]

Nc1nc2c(ncn2COCCO)c(=O)[nH]1
inactive: [1] | [2] | [5] | [6] | [7]

Fc1ccc(Cl)cc1-c1nc(Nc2ccncc2)c2nccnc2n1
inactive: [1] | [10]

Cc1cc2c(F)c(Oc3ncnn4cc(OC[C@@H](C)O)c(C)c34)ccc2[nH]1
inactive: [1] | [10]

Cc1c(C)c2c(c(C)c1O)CCC(C)(COc1ccc(CC3SC(=O)NC3=O)cc1)O2 (stereo not given)
inactive: [1] | [4] | [10]

Oc1ccc(C2CNCCc3c2cc(O)c(O)c3Cl)cc1 (stereo not given)
inactive: [3] | [4] | [5] | [10] | [6] | [7] | [8] | [9]
active: [1] 12.6 µM

Cc1c(CCOc2ccc(C(=O)O)cc2)c2cc(Cl)ccc2n1C(c1ccccc1)c1ccccc1
inactive: [1] | [10]

CCc1ccc(CCOc2ccc(CC3SC(=O)NC3=O)cc2)nc1 (stereo not given)
inactive: [1] | [4] | [10] | [6]

CC(C)C[C@H](NC(=O)[C@@H](O)[C@H](N)Cc1ccccc1)C(=O)O
inactive: [1] | [2] | [3] | [5] | [10] | [8] | [9]

Cc1cnc(NC(=O)C2=C(O)c3ccccc3S(=O)(=O)N2C)s1
inactive: [1] | [2] | [5] | [6] | [7]
